# Experimental data: PubChem BioAssay (NCATS)
# A number with no mark means an inactive call. Results filed as inconclusive are left out. Active and inactive are the calls of the source. Calls come from the whole dose curve; as a rule, active = well fitted curve in the direction sought with a large enough effect; inconclusive = small, poorly fitted or top-dose-only effect, or another doubt; inactive = no such curve, though single readings can be large; an effect the other way counts as inactive or inconclusive. Where a SMILES comes first, the peptide text is derived from it. [ ]: non-standard residue; d: D form. ξ: configuration not given here. ξTyr(βOH) = NC(C(=O)O)C(O)c1ccc(O)cc1
# Test system: Nanoluciferase (engineered Oplophorus gracilirostris luciferase)
# Test: Primary Nanoluciferase (NLuc) qHTS assay for identification of artifact compounds. (AID 1845222); note: potency is the fitted concentration of half-maximal effect;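 for activity, negative = inhibition: NLuc secreted into diluted conditioned medium of S16 cells; 0% = DMSO and -100% = no enzyme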
# Settings: NLuc-conditioned medium, Nano-Glo luminescence, 5 min; series mostly up to 54.1 µM; activity, negative = inhibition: at the top concentration
# Summary of the method: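 qHTS format, against NLuc in S16 cell-conditioned medium. Nano-Glo substrate 1:100 was added after 15 min at room temperature. Luminescence was taken after a further 5 min.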
SMILES,"activity, negative = inhibition",Potency
C=C1CC/C=C(/C(=O)O)CCC2C1CC2(C)C (centres undefined),1.29%,
CCC[C@H](N[C@@H](C)C(=O)N1[C@H](C(=O)O)C[C@@H]2CCCC[C@@H]21)C(=O)O,-6.74%,
CC1=C(CCC(C)O[C@@H]2O[C@H](CO)[C@@H](O)[C@H](O)[C@H]2O)C(C)(C)CC(O)C1 (some centres undefined),-1.03%,
CC1(C)OC(=O)C=C[C@@]2(C)C1CC(=O)[C@]1(C)C2CC[C@@]2(C)[C@H](c3ccoc3)OC(=O)[C@H]3O[C@]321 (some centres undefined),-0.127% [at 25.7 µM],
CC1=CCC(O)C2(C)CCC3C(C)C(=O)OC3C12 (centres undefined),0.0298%,
C[C@@H]1O[C@@H](OC(=O)Cc2ccccc2)[C@H](O)[C@H](O)[C@H]1O,1.77%,
Cc1cc(CNC(=O)c2cc(C(=O)NCc3ccc(F)c(C)c3)ncn2)ccc1F,1.02%,
O=C(O)c1cc(O[C@@H]2O[C@H](CO)[C@@H](O)[C@H](O)[C@H]2O)ccc1O,1.32%,
CC1C2=CC(=O)OC2(O)CC2C1CCC1C(C)(C)CCC(O)C21C (centres undefined),-1.15%,
COc1cccc(C(=O)NCCNc2nc3cc(C)cc(C)c3cc2C#N)c1,-3.1%,
CC1(C)C[C@@H]2[C@H](C1)[C@@]1(C)C[C@]13C(O)OC[C@]3(O)[C@H]2O (some centres undefined),-1.09%,
C=C(C)C(O)COc1ccc(CC(=O)O)cc1 (centres undefined),-0.0399%,
COC(=O)C1=CO[C@@H](O[C@@H]2O[C@H](CO)[C@@H](O)[C@H](O)[C@H]2O)[C@H]2[C@@H]1[C@H](O)C[C@]2(C)O,1.73% [at 25.7 µM],
C=C(CCO)C(=O)OCC1OCC(OC(=O)C(=C)CCO[C@@H]2O[C@H](CO)[C@@H](O)[C@H](O)[C@H]2O)C(O)C1O (some centres undefined),-1.23% [at 25.7 µM],
C[C@]1(O)CC[C@@H]2C(C(=O)O)=CO[C@@H](O[C@@H]3O[C@H](CO)[C@@H](O)[C@H](O)[C@H]3O)[C@@H]21,2.26%,
CC(=O)OC(C)(C)/C=C/C(=O)[C@](C)(O)C1[C@H](O)C[C@@]2(C)[C@@H]3CC=C4[C@@H](C[C@H](O[C@@H]5O[C@H](CO)[C@@H](O)[C@H](O)[C@H]5O)C(=O)C4(C)C)[C@]3(C)C(=O)C[C@]12C (some centres undefined),1.94% [at 25.7 µM],
CC(C)C1NC(=O)CNC(=O)C2CCCN2C(=O)C(Cc2c[nH]c3ccccc23)NC(=O)CNC(=O)C(C(O)c2ccc(O)cc2)NC(=O)CNC1=O (centres undefined) (cyclo(G[ξTyr(βOH)]GWPGV); configuration not given here),0.182% [at 25.7 µM],
C/C(=C\CCC1(C)C2CC3C(C2)C31C)C(=O)O (centres undefined),-2.74%,
COc1ccc(/C=C/C(N)=O)cc1OC,2.41%,
COc1cc(O)cc(C)c1C(=O)O[C@H]1[C@@H](O)[C@@H](n2ccc(=O)[nH]c2=O)O[C@@H]1CO,-2.45% [at 25.7 µM],
COc1ccc(C(=O)OC2C3C=COC(OC4OC(CO)C(O)C(O)C4O)C3C3(CO)OC23)cc1OC (centres undefined),-2.69% [at 25.7 µM],
CC[C@H](C)[C@H](NC(=O)[C@H](Cc1ccc(O)cc1)NC(=O)[C@@H](N)C(C)C)C(=O)N[C@@H](Cc1cnc[nH]1)C(=O)N1CCC[C@H]1C(=O)N[C@@H](Cc1ccccc1)C(=O)O,2.76% [at 6.45 µM],
COc1ccc(S(=O)(=O)Nc2nc(-c3cccc([N+](=O)[O-])c3)cs2)cc1OC,,9.53 µM (active)
CC1(C)C2CC[C@@]34CC(CC[C@H]3[C@]2(C)CC[C@@H]1O[C@@H]1O[C@H](CO)[C@@H](O)[C@H](O)[C@H]1O)[C@](C)(O)C4 (some centres undefined),0% [at 25.7 µM],
CC(=O)OC1C(O)/C(C)=C\C2C(OC(=O)c3ccccc3)C(C)CC2(OC(C)=O)C(OC(C)=O)C(C)/C=C/C(C)(C)C1OC(C)=O (centres undefined),-0.997% [at 25.7 µM],
C=C1CCC[C@]2(C)CC[C@@](O)(C(=C)C(=O)O)C[C@@H]12,-9.7%,
CCN(CCN(C)C)C(=O)CNCc1cc(C(N)=O)ccn1,0%,
CC1(C)CC[C@]2(C(=O)O[C@@H]3O[C@H](CO)[C@@H](O)[C@H](O)[C@H]3O)CC[C@]3(C)C(=CCC4[C@@]5(C)C[C@H](O)[C@H](O[C@@H]6OC[C@@H](O)[C@H](O)[C@H]6O)[C@@](C)(CO)C5CC[C@]43C)C2C1 (some centres undefined),3.66% [at 11.6 µM],
COc1ccc(C2(O)c3c(ccc4c3OC(C)(CCC=C(C)C)C=C4)NC(=O)C2OC)cc1 (centres undefined),-7.72% [at 25.7 µM],

# Test system: not listed separately
# Test: Primary redox qHTS assay for identification of artifact compounds. (AID 1845223);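 note: 0% = DMSO and 100% = reference compound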
# Settings: Amplex Red/HRP redox cycling with DTT, fluorescence; series mostly up to 53.8 µM; redox activity (% of DA3003): at the top concentration
# Summary of the method: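 Amplex Red (25 uM) and HRP (250 mU/mL) in HBSS, with compounds for 15 min, then 250 uM DTT for 30 min, room temperature, dark. Fluorescence 525/598 nm read; normalized to DMSO and 10 uM DA3003; Hill fit.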
row,SMILES,redox activity (% of DA3003)
1,CC1OC(OC2C(OC3C(O[C@H]4CC[C@@]5(C)C(CC[C@]6(C)C5CC=C5C7CC(C)(C)CC(O)[C@]7(C)CC[C@]56C)C4(C)C)OC(C(=O)O)C(O)C3O)OCC(O)C2O)C(O)C(O)C1O (some centres undefined),9.66% [at 11.5 µM]
2,C=C1CC[C@@H]2[C@](C)(CO)[C@H](O[C@@H]3O[C@H](CO)[C@@H](O)[C@H](O)[C@H]3O)CC[C@@]2(C)[C@@H]1C/C=C1/C(=O)OC[C@H]1O,-2.76% [at 25.6 µM]
3,FC(F)(F)Oc1ccc(-c2ccc3nnc(C(F)(F)F)n3c2)cc1,-0.224%
4,COc1ccc(-c2ccn(CC[C@](C)(C(=O)NO)S(C)(=O)=O)c(=O)c2)c(F)c1,0.462%
5,CCCC/C=C\CCCCCc1cc(=O)c2ccccc2n1C,23.7%
6,COc1cc([C@H]2OC[C@](O)(Cc3ccc(O[C@@H]4O[C@H](CO)[C@@H](O)[C@H](O)[C@H]4O)c(OC)c3)[C@@H]2CO)ccc1O,-18.3% [at 25.6 µM]
7,N#CN1CCC[C@@H](n2nc(-c3ccc(Oc4ccc(F)cc4F)cc3)c(C(N)=O)c2N)C1,13.8%
8,COc1cc(O)cc(O[C@@H]2O[C@H](CO)[C@@H](O[C@@H]3OC[C@](O)(CO)[C@H]3O)[C@H](O)[C@H]2O)c1OC,-9.4% [at 25.6 µM]
9,CSCC[C@H](NC(=O)[C@H](CO)NC(=O)[C@H](CCC(=O)O)NC(C)=O)C(=O)N[C@H](C=O)CC(=O)O (Ac-ESMD-aldehyde),-1.61% [at 11.5 µM]
10,C=Cc1cc2oc(-c3ccc(O)c(F)c3)nc2cc1O,-2.92%
11,C=C1C2CCC3C(CCC4[C@@]3(C)CCC[C@@]4(C)C(=O)O)(C2)[C@@H]1OC(=O)/C(C)=C\C (some centres undefined),10.5% [at 25.6 µM]
12,C=C1CC/C=C(/C(=O)O)CCC2C1CC2(C)C (centres undefined),-7.11%
13,CCC[C@H](N[C@@H](C)C(=O)N1[C@H](C(=O)O)C[C@@H]2CCCC[C@@H]21)C(=O)O,-0.249%
14,CC1=C(CCC(C)O[C@@H]2O[C@H](CO)[C@@H](O)[C@H](O)[C@H]2O)C(C)(C)CC(O)C1 (some centres undefined),-2.7%
15,CC1(C)OC(=O)C=C[C@@]2(C)C1CC(=O)[C@]1(C)C2CC[C@@]2(C)[C@H](c3ccoc3)OC(=O)[C@H]3O[C@]321 (some centres undefined),8.49% [at 25.6 µM]
16,CC1=CCC(O)C2(C)CCC3C(C)C(=O)OC3C12 (centres undefined),10.3%
17,C[C@@H]1O[C@@H](OC(=O)Cc2ccccc2)[C@H](O)[C@H](O)[C@H]1O,-8.07%
18,Cc1cc(CNC(=O)c2cc(C(=O)NCc3ccc(F)c(C)c3)ncn2)ccc1F,-0.996%
19,O=C(O)c1cc(O[C@@H]2O[C@H](CO)[C@@H](O)[C@H](O)[C@H]2O)ccc1O,-10.6%
20,CC1C2=CC(=O)OC2(O)CC2C1CCC1C(C)(C)CCC(O)C21C (centres undefined),9.17%

row,SMILES,redox activity (% of DA3003)
1,COc1cccc(C(=O)NCCNc2nc3cc(C)cc(C)c3cc2C#N)c1,-6.46%
2,CC1(C)C[C@@H]2[C@H](C1)[C@@]1(C)C[C@]13C(O)OC[C@]3(O)[C@H]2O (some centres undefined),-11%
3,C=C(C)C(O)COc1ccc(CC(=O)O)cc1 (centres undefined),7.8%
4,COC(=O)C1=CO[C@@H](O[C@@H]2O[C@H](CO)[C@@H](O)[C@H](O)[C@H]2O)[C@H]2[C@@H]1[C@H](O)C[C@]2(C)O,-11.2% [at 25.6 µM]
5,C=C(CCO)C(=O)OCC1OCC(OC(=O)C(=C)CCO[C@@H]2O[C@H](CO)[C@@H](O)[C@H](O)[C@H]2O)C(O)C1O (some centres undefined),-18.3% [at 25.6 µM]
6,C[C@]1(O)CC[C@@H]2C(C(=O)O)=CO[C@@H](O[C@@H]3O[C@H](CO)[C@@H](O)[C@H](O)[C@H]3O)[C@@H]21,-15.8%
7,CC(=O)OC(C)(C)/C=C/C(=O)[C@](C)(O)C1[C@H](O)C[C@@]2(C)[C@@H]3CC=C4[C@@H](C[C@H](O[C@@H]5O[C@H](CO)[C@@H](O)[C@H](O)[C@H]5O)C(=O)C4(C)C)[C@]3(C)C(=O)C[C@]12C (some centres undefined),7.54% [at 25.6 µM]
8,CC(C)C1NC(=O)CNC(=O)C2CCCN2C(=O)C(Cc2c[nH]c3ccccc23)NC(=O)CNC(=O)C(C(O)c2ccc(O)cc2)NC(=O)CNC1=O (centres undefined) (cyclo(G[ξTyr(βOH)]GWPGV); configuration not given here),11.9% [at 25.6 µM]
9,C/C(=C\CCC1(C)C2CC3C(C2)C31C)C(=O)O (centres undefined),-6.63%
10,COc1ccc(/C=C/C(N)=O)cc1OC,14.4%
11,COc1cc(O)cc(C)c1C(=O)O[C@H]1[C@@H](O)[C@@H](n2ccc(=O)[nH]c2=O)O[C@@H]1CO,-13.4% [at 25.6 µM]
12,COc1ccc(C(=O)OC2C3C=COC(OC4OC(CO)C(O)C(O)C4O)C3C3(CO)OC23)cc1OC (centres undefined),7.12% [at 25.6 µM]
13,CC[C@H](C)[C@H](NC(=O)[C@H](Cc1ccc(O)cc1)NC(=O)[C@@H](N)C(C)C)C(=O)N[C@@H](Cc1cnc[nH]1)C(=O)N1CCC[C@H]1C(=O)N[C@@H](Cc1ccccc1)C(=O)O,-2.99% [at 6.41 µM]
14,COc1ccc(S(=O)(=O)Nc2nc(-c3cccc([N+](=O)[O-])c3)cs2)cc1OC,14%
15,CC1(C)C2CC[C@@]34CC(CC[C@H]3[C@]2(C)CC[C@@H]1O[C@@H]1O[C@H](CO)[C@@H](O)[C@H](O)[C@H]1O)[C@](C)(O)C4 (some centres undefined),-2.15% [at 25.6 µM]
16,CC(=O)OC1C(O)/C(C)=C\C2C(OC(=O)c3ccccc3)C(C)CC2(OC(C)=O)C(OC(C)=O)C(C)/C=C/C(C)(C)C1OC(C)=O (centres undefined),3.98% [at 25.6 µM]
17,C=C1CCC[C@]2(C)CC[C@@](O)(C(=C)C(=O)O)C[C@@H]12,-0.33%
18,CCN(CCN(C)C)C(=O)CNCc1cc(C(N)=O)ccn1,-0.835%
19,CC1(C)CC[C@]2(C(=O)O[C@@H]3O[C@H](CO)[C@@H](O)[C@H](O)[C@H]3O)CC[C@]3(C)C(=CCC4[C@@]5(C)C[C@H](O)[C@H](O[C@@H]6OC[C@@H](O)[C@H](O)[C@H]6O)[C@@](C)(CO)C5CC[C@]43C)C2C1 (some centres undefined),17.7% [at 11.5 µM]
20,COc1ccc(C2(O)c3c(ccc4c3OC(C)(CCC=C(C)C)C=C4)NC(=O)C2OC)cc1 (centres undefined),11.4% [at 25.6 µM]
